Columns and labels:
[1] = biological target: Insulin receptor (Homo sapiens) (UniProt P06213); details: at 10 µM
[2] = biological target: Insulin receptor (Homo sapiens) (UniProt P06213); details: at 1 µM
[3] = biological target: Insulin receptor (Homo sapiens) (UniProt P06213); details: at 10 µM; remark: listed apart in the source
[4] = biological target: Interleukin-1 receptor-associated kinase 1 (Homo sapiens) (UniProt P51617); details: at 1 µM
[5] = biological target: Interleukin-1 receptor-associated kinase 1 (Homo sapiens) (UniProt P51617); details: at 10 µM
[6] = biological target: T1, Interleukin-1 receptor-associated kinase 4 (Homo sapiens) (UniProt Q9NWZ3); details: at 1 µM
T1 sequence (whole entry): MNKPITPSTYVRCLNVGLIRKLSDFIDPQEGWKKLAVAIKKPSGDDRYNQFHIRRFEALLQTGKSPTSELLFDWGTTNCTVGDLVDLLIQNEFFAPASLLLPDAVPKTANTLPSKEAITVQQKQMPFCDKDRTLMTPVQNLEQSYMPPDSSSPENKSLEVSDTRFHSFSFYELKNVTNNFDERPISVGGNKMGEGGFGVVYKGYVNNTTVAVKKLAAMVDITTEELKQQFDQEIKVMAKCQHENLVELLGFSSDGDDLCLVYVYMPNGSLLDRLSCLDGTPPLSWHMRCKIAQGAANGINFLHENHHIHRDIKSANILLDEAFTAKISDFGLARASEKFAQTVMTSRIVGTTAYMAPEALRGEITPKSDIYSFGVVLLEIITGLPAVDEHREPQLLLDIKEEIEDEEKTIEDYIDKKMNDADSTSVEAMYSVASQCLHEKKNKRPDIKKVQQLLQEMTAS

[7] = biological target: T1, Interleukin-1 receptor-associated kinase 4 (Homo sapiens); details: at 10 µM
[8] = biological target: Insulin receptor-related protein (Homo sapiens) (UniProt P14616); details: at 1 µM
Chain of Insulin receptor-related protein (Homo sapiens) (P14616 27-742 limits assumed): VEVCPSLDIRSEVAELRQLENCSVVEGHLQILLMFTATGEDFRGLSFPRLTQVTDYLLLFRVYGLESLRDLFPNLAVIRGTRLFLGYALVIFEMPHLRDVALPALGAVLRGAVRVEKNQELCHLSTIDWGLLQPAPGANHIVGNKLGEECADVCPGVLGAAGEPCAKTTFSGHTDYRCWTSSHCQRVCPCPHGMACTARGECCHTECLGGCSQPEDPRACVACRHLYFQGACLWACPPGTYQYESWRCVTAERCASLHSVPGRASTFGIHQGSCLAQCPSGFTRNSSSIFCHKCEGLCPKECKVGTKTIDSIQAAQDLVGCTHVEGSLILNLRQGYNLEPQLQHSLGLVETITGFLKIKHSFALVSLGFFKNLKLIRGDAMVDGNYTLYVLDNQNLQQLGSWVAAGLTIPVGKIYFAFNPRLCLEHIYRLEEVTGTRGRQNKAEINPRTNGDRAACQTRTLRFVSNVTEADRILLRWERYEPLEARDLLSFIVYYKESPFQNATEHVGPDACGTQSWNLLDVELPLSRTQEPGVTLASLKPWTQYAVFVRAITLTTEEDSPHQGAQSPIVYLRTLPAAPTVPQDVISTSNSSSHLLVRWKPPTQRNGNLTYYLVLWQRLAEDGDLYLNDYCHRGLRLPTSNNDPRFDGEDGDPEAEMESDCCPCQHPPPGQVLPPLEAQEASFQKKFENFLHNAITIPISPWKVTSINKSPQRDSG
Chain of Insulin receptor-related protein (Homo sapiens) (P14616 747-1297 limits assumed): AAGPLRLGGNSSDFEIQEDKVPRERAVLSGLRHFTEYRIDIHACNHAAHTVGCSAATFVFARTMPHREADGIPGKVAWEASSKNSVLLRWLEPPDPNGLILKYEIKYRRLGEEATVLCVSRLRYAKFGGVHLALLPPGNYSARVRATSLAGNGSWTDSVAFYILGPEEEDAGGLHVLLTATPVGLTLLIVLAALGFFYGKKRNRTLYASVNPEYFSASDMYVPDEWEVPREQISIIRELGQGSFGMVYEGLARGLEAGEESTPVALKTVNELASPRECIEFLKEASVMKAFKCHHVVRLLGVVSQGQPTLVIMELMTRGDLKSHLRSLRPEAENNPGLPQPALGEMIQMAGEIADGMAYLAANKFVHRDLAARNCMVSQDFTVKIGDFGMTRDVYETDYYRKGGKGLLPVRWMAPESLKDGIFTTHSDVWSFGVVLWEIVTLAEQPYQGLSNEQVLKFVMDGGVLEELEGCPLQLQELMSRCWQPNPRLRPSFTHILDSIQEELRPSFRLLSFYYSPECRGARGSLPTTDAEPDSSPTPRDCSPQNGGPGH

[9] = biological target: Insulin receptor-related protein (Homo sapiens) (UniProt P14616); details: at 10 µM
[10] = biological target: T2, Tyrosine-protein kinase ITK/TSK (Homo sapiens) (UniProt Q08881); details: at 1 µM
T2 sequence (whole entry): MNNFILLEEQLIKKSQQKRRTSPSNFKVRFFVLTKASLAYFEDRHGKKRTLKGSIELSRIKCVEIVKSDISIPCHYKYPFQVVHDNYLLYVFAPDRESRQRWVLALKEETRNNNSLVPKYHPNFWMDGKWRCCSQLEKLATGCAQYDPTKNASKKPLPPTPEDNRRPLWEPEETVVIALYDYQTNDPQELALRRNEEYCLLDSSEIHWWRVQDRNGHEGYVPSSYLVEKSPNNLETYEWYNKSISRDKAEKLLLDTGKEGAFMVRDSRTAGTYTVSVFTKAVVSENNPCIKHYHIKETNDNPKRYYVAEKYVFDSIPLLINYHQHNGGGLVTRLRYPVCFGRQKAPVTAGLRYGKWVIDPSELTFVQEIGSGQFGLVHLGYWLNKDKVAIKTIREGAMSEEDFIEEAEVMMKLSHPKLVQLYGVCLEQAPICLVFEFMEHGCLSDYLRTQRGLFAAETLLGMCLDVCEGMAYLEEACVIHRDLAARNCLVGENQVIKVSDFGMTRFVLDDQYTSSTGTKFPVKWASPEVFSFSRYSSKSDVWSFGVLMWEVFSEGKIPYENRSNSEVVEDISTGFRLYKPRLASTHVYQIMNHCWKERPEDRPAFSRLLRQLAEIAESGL

[11] = biological target: T2, Tyrosine-protein kinase ITK/TSK (Homo sapiens); details: at 10 µM
[12] = biological target: Tyrosine-protein kinase JAK2 (Homo sapiens) (UniProt O60674); details: at 1 µM
Chain of Tyrosine-protein kinase JAK2 (Homo sapiens) (O60674 whole entry): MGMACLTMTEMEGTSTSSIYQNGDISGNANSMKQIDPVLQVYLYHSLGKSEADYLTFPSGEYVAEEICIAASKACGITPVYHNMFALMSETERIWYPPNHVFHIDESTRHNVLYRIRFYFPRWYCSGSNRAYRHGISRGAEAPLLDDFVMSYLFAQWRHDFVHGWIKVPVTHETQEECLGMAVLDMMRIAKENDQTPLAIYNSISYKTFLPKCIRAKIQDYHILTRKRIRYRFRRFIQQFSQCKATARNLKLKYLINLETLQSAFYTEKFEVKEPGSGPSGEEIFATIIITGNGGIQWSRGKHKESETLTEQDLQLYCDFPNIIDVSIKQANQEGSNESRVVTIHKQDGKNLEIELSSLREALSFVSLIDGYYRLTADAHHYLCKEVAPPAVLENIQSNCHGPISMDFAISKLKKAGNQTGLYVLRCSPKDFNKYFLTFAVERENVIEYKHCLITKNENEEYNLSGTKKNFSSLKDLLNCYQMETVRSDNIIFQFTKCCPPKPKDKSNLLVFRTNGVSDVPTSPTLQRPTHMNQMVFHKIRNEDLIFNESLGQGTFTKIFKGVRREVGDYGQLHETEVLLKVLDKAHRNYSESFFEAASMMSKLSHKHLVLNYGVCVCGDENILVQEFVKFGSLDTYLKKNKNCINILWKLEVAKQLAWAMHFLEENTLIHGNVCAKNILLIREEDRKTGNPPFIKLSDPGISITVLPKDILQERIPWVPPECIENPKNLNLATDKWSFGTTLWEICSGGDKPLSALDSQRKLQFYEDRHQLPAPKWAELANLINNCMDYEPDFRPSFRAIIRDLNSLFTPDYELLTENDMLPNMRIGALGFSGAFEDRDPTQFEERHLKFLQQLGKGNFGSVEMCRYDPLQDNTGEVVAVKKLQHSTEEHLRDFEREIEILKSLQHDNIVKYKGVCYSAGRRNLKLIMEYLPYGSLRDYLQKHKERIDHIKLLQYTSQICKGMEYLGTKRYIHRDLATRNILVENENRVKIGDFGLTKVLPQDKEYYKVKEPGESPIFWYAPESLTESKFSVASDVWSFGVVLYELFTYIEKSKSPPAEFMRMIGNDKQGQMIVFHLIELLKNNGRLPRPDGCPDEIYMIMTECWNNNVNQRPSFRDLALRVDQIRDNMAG

[13] = biological target: Tyrosine-protein kinase JAK2 (Homo sapiens) (UniProt O60674); details: at 10 µM
[14] = biological target: T3, Tyrosine-protein kinase JAK3 (Homo sapiens) (UniProt P52333); details: at 1 µM
T3 sequence (whole entry): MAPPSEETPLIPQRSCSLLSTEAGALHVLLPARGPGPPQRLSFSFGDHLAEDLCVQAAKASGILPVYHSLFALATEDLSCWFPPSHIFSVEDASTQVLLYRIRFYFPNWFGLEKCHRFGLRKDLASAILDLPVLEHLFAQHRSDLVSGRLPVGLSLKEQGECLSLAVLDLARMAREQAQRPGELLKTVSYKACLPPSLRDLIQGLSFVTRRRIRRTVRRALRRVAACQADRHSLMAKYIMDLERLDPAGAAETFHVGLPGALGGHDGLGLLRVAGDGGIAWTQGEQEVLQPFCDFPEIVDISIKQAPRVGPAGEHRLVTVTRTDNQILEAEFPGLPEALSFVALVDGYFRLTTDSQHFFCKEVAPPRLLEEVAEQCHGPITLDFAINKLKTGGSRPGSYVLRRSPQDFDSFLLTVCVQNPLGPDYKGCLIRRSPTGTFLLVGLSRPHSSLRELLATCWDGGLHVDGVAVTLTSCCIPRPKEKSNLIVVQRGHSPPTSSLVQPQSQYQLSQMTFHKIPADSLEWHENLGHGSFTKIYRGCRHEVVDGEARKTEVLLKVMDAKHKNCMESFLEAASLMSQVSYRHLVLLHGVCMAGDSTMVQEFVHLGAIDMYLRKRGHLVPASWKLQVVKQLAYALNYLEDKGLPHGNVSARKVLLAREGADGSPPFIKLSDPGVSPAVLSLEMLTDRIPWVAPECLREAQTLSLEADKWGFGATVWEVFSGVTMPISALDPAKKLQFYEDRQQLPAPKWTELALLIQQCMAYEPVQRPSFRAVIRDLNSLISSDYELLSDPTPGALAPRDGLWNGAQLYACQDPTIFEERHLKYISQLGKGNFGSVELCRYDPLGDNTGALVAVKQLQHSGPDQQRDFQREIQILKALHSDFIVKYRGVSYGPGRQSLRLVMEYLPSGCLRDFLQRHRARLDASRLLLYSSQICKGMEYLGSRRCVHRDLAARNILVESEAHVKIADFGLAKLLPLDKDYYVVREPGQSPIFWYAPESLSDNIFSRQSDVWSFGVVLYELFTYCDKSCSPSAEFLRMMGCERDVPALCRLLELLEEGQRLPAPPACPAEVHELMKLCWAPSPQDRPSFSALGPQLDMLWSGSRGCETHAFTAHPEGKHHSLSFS

[15] = biological target: T3, Tyrosine-protein kinase JAK3 (Homo sapiens); details: at 10 µM
[16] = biological target: Mitogen-activated protein kinase 8 (Homo sapiens) (UniProt P45983); details: at 1 µM
Chain of Mitogen-activated protein kinase 8 (Homo sapiens) (P45983 whole entry): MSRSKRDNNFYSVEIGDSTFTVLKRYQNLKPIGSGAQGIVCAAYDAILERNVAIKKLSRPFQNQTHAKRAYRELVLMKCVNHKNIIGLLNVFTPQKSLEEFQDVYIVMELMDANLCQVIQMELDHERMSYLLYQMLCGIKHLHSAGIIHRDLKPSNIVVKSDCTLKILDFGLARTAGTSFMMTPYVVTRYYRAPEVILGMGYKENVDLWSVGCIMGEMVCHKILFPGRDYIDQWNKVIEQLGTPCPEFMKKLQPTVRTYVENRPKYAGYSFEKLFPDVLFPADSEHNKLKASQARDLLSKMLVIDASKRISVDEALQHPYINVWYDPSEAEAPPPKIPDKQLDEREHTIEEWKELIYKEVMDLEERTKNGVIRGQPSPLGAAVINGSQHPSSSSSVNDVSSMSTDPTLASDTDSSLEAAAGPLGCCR

[17] = biological target: Mitogen-activated protein kinase 8 (Homo sapiens) (UniProt P45983); details: at 10 µM
[18] = biological target: Mitogen-activated protein kinase 9 (Homo sapiens) (UniProt P45984); details: at 1 µM
Chain of Mitogen-activated protein kinase 9 (Homo sapiens) (P45984 whole entry, looked up): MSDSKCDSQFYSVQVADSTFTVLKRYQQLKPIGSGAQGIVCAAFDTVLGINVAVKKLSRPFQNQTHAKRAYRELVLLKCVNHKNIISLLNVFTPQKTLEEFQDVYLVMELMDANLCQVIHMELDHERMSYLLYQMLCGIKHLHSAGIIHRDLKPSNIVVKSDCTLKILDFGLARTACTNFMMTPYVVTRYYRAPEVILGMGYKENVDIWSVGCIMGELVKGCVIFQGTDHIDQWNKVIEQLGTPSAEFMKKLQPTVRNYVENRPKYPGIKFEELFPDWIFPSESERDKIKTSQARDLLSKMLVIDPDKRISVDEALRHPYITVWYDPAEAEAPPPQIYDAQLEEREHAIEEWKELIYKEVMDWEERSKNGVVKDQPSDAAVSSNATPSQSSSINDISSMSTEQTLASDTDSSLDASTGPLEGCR

[19] = biological target: Mitogen-activated protein kinase 9 (Homo sapiens) (UniProt P45984); details: at 10 µM
[20] = biological target: Mitogen-activated protein kinase 10 (Homo sapiens) (UniProt P53779); details: at 1 µM
Chain of Mitogen-activated protein kinase 10 (Homo sapiens) (P53779 whole entry): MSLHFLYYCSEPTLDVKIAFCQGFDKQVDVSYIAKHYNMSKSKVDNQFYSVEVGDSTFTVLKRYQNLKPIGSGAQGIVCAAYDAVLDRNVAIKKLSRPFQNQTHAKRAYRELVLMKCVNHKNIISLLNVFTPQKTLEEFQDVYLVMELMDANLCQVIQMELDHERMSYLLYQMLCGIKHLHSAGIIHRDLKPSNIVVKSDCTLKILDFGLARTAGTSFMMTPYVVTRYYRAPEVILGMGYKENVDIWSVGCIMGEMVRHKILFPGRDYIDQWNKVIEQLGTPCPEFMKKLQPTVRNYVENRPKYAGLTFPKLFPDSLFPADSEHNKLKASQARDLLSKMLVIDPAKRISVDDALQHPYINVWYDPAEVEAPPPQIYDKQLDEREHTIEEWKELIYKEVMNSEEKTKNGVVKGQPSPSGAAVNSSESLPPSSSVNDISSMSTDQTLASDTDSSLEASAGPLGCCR

Chain of Interleukin-1 receptor-associated kinase 1 (Homo sapiens) (P51617 whole entry, looked up): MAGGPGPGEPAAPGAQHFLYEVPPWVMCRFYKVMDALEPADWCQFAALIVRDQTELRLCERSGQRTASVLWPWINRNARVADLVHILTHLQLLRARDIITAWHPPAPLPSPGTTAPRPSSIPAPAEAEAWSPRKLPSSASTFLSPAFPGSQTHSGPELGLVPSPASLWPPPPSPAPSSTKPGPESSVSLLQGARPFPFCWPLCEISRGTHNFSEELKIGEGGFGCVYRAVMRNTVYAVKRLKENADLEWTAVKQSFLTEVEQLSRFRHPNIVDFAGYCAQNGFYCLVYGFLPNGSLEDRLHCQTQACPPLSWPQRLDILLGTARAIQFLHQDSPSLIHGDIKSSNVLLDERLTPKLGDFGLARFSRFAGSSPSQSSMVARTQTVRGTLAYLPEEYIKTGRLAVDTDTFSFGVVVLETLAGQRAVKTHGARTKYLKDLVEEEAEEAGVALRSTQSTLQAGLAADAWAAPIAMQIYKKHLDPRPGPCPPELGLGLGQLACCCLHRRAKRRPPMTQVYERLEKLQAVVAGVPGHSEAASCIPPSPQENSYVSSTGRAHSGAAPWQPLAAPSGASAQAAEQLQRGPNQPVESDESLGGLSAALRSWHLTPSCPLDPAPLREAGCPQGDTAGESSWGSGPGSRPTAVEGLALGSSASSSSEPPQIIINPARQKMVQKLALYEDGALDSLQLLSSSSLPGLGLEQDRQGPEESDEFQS

Row | SMILES | residual activity [1] [%] | residual activity [2] [%] | residual activity [3] [%] | residual activity [4] [%] | residual activity [5] [%] | residual activity [6] [%] | residual activity [7] [%] | residual activity [8] [%] | residual activity [9] [%] | residual activity [10] [%] | residual activity [11] [%] | residual activity [12] [%] | residual activity [13] [%] | residual activity [14] [%] | residual activity [15] [%] | residual activity [16] [%] | residual activity [17] [%] | residual activity [18] [%] | residual activity [19] [%] | residual activity [20] [%]
1 | O=C1NC(=O)/C(=C\c2ccc3nccnc3c2)S1 | 94 | 103 | 97 | 76 | 35 | 104 | 91 | 127 | 58 | 97 | 91 | 108 | 94 | 86 | 67 | 104 | 87 | 108 | 96 | 89
2 | COc1cccc(-c2cc(=O)c3ccccc3o2)c1N | 94 | 96 | 92 | 98 | 96 | 109 | 94 | 106 | 91 | 108 | 108 | 111 | 107 | 113 | 108 | 106 | 101 | 102 | 100 | 84
3 | O=C(Nc1cccc(Nc2cc(Nc3cccc(C(F)(F)F)c3)ncn2)c1)C1CC1 | 94 | 97 | 106 | 95 | 96 | 97 | 80 | 117 | 63 | 105 | 95 | 116 | 138 | 106 | 115 | 107 | 83 | 104 | 103 | 82
4 | CNc1cc2c(Nc3cccc(Br)c3)ncnc2cn1 | 48 | 96 | 103 | 95 | 75 | 96 | 61 | 135 | 71 | 104 | 87 | 70 | 56 | 96 | 78 | 100 | 97 | 98 | 92 | 97
5 | Nc1ccc2ncnc(NCCc3ccc(Oc4ccccc4)cc3)c2c1 | 35 | 101 | 92 | 100 | 101 | 88 | 58 | 101 | 108 | 80 | 94 | 107 | 149 | 97 | 124 | 88 | 101 | 93 | 105 | 97
6 | COc1ccc(C(=O)Nc2sc3c(c2C(N)=O)CCCC3)cc1OC | 82 | 96 | 96 | 92 | 86 | 54 | 52 | 116 | 90 | 101 | 96 | 80 | 101 | 99 | 100 | 106 | 68 | 99 | 94 | 66
7 | CN(C)c1ccc(/C=C2\C(=O)Nc3ccccc32)cc1 | 65 | 93 | 71 | 118 | 91 | 92 | 46 | 111 | 23 | 98 | 65 | 115 | 83 | 86 | 32 | 106 | 93 | 102 | 98 | 110
8 | O=C1Nc2cc(Br)ccc2/C1=C1/Nc2ccccc2/C1=N\O | 82 | 98 | 83 | 93 | 90 | 35 | 34 | 78 | 85 | 22 | 9 | 68 | 58 | 20 | 21 | 93 | 85 | 79 | 89 | 38
9 | CC(C)n1cnc2c(NCc3ccccc3)nc(NCCCO)nc21 | 70 | 99 | 75 | 105 | 106 | 93 | 76 | 106 | 84 | 105 | 96 | 101 | 103 | 111 | 108 | 104 | 95 | 98 | 99 | 57
10 | COc1ccc(S(=O)(=O)N(CCO)c2ccccc2CN(C)C/C=C/c2ccc(Cl)cc2)cc1 | 114 | 100 | 90 | 99 | 106 | 81 | 75 | 117 | 90 | 99 | 94 | 102 | 131 | 116 | 104 | 95 | 85 | 92 | 97 | 82
11 | CCOc1cc2ncnc(Nc3cccc(Br)c3)c2cc1OCC | 144 | 100 | 92 | 79 | 28 | 49 | 18 | 126 | 85 | 94 | 85 | 118 | 88 | 105 | 87 | 99 | 77 | 105 | 96 | 43
12 | Oc1n[nH]c2nnc(-c3c(-c4ccccc4)nn4ccccc34)cc12 | 12 | 89 | 75 | 99 | 103 | 75 | 89 | 25 | 2 | 99 | 102 | 99 | 102 | 104 | 100 | 96 | 87 | 93 | 92 | 52
13 | Ic1cccc(CSc2nnc(-c3ccncc3)o2)c1 | 82 | 95 | 92 | 91 | 94 | 55 | 41 | 112 | 101 | 93 | 95 | 86 | 104 | 102 | 89 | 93 | 84 | 90 | 96 | 73
14 | O=C1NC(=O)c2c1c1c3ccccc3[nH]c1c1[nH]c3cc(Br)ccc3c21 | 88 | 103 | 95 | 106 | 107 | 92 | 76 | 97 | 84 | 102 | 97 | 97 | 106 | 94 | 96 | 110 | 98 | 110 | 121 | 77
15 | O=C1NC(=O)/C(=C/c2ccc3c(c2)OC(F)(F)O3)S1 | 103 | 104 | 98 | 102 | 80 | 111 | 106 | 139 | 99 | 103 | 108 | 101 | 97 | 94 | 63 | 106 | 106 | 106 | 102 | 81
16 | Nc1n[nH]c2nnc(-c3c(-c4ccccc4)nn4ccccc34)cc12 | 25 | 89 | 44 | 95 | 104 | 66 | 64 | 88 | 23 | 96 | 88 | 95 | 99 | 103 | 92 | 99 | 71 | 55 | 9 | 19
17 | COc1ccc(CNc2nc(N(CCO)CCO)nc3c2ncn3C(C)C)cc1 | 85 | 90 | 77 | 91 | 107 | 71 | 71 | 92 | 87 | 94 | 85 | 91 | 99 | 105 | 107 | 104 | 87 | 83 | 85 | 75

— ChEMBL document CHEMBL2218924, “A broad activity screen in support of a chemogenomic map for kinase signalling research and drug discovery” (Biochem J, 2013)
